Hit rate of the full screen: of about 5,500 compounds, about 2,000 (36%) were called active. Inconclusive results (about 18%) are left out. Cut-off read from the data, not from the text of the source: active = normalized growth mostly below about 0.91 (no sharp cut-off); inconclusive = no clear call, values can overlap the other calls; inactive = mostly above about 0.92. The list shows a part of the results.
Experiment: chemical genetic growth profiling, strain panel (AID 1159580);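 note: tested at 20 µM; growth read once vehicle control cultures reached saturation at 30 °C; 1 = growth at the plate median or of vehicle wells; lower values mean less growth of the strain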
Details: S. cerevisiae deletion strains, growth OD

Measured: normalized growth

C#C[C@]1(O)CCC2C3CCc4cc(OC)ccc4C3CC[C@@]21C (stereo not given in full)
active: locus YBR023C, strain chs3, active compounds read low 0.913 | locus YCL016C, strain dcc1, active compounds read low 0.912 | locus YDR137W, strain rgp1, active compounds read low 0.839 | locus YDR392W, strain spt3, active compounds read low 0.614 | locus YHR142W, strain chs7, active compounds read low 0.866 | locus YLR262C, strain YPT6 (second series), active compounds read low 0.798 | locus YNL071W, strain lat1, active compounds read low 0.89
inactive: locus YAL021C, strain ccr4, active compounds read low 1.02 | locus YAL026C, strain drs2, active compounds read low 0.956 | locus YAL030W, strain snc1, active compounds read low 0.987 | locus YBL061C, strain skt5, active compounds read low 0.968 | locus YBR009C, strain hhf1, active compounds read low 0.933 | locus YBR171W, strain sec66, active compounds read low 0.959 | locus YBR231C, strain swc5, active compounds read low 0.953 | locus YBR279W, strain paf1, active compounds read low 0.967 | locus YCL011C, strain gbp2, active compounds read low 0.923 | locus YCL061C, strain MRC1, active compounds read low 0.937 | locus YCL069W, strain vba3, active compounds read low 0.976 | locus YCR088W, strain abp1, active compounds read low 0.972 | locus YDL005C, strain med2, active compounds read low 0.985 | locus YDL040C, strain nat1, active compounds read low 0.982 | locus YDR001C, strain nth1, active compounds read low 0.982 | locus YDR069C, strain doa4, active compounds read low 1.01 | locus YDR159W, strain sac3, active compounds read low 0.949 | locus YDR195W, strain ref2 1.01 | locus YDR297W, strain sur2, active compounds read low 0.994 | locus YDR334W, strain swr1, active compounds read low 0.983 | locus YDR335W, strain msn5, active compounds read low 0.998 | locus YEL003W, strain gim4, active compounds read low 0.984 | locus YEL037C, strain rad23, active compounds read low 0.968 | locus YEL061C, strain CIN8 (second series), active compounds read low 0.972 | locus YER015W, strain faa2, active compounds read low 0.991 | locus YER016W, strain bim1, active compounds read low 0.99 | locus YER111C, strain swi4, active compounds read low 0.969 | locus YER155C, strain BEM2 (second series), active compounds read low 0.923 | locus YFR010W, strain ubp6, active compounds read low 0.962 | locus YGL167C, strain pmr1, active compounds read low 0.972 | locus YGL173C, strain kem1, active compounds read low 0.98 | locus YGL227W, strain vid30, active compounds read low 0.987 | locus YGL240W, strain doc1, active compounds read low 0.963 | locus YGL253W, strain hxk2, active compounds read low 0.912 | locus YHR013C, strain ard1, active compounds read low 0.926 | locus YHR027C, strain rpn1, active compounds read low 0.987 | locus YHR030C, strain SLT2, active compounds read low 0.974 | locus YHR079C, strain IRE1, active compounds read low 0.987 | locus YJL092W, strain hpr5, active compounds read low 0.96 | locus YJL095W, strain BCK1 (second series), active compounds read low 0.975 | locus YJL095W, strain BCK1, active compounds read low 0.975 | locus YJL115W, strain asf1, active compounds read low 0.988 | locus YJL129C, strain trk1, active compounds read low 0.965 | locus YJL154C, strain vps35, active compounds read low 0.983 | locus YJL164C, strain tpk1, active compounds read low 0.923 | locus YJL166W, strain qcr8, active compounds read low 0.923 | locus YJL187C, strain SWE1, active compounds read low 0.987 | locus YJR066W, strain TOR1, active compounds read low 0.933 | locus YKL160W, strain elf1, active compounds read low 0.913 | locus YKR026C, strain gcn3, active compounds read low 0.988 | locus YKR091W, strain srl3, active compounds read low 0.975 | locus YLL001W, strain dnm1, active compounds read low 0.903 | locus YLL026W, active compounds read low 0.979 | locus YLL041C, strain sdh2, active compounds read low 0.986 | locus YLR027C, strain aat2, active compounds read low 0.969 | locus YLR113W, strain HOG1, active compounds read low 0.931 | locus YLR221C, strain rsa3, active compounds read low 0.912 | locus YLR258W, strain gsy2, active compounds read low 0.956 | locus YLR320W, strain mms22, active compounds read low 0.902 | locus YLR342W, strain FKS1, active compounds read low 0.952 | locus YLR357W, strain rsc2, active compounds read low 0.909 | locus YLR370C, strain arc18, active compounds read low 0.966 | locus YLR384C, strain iki3, active compounds read low 0.986 | locus YML120C, strain ndi1, active compounds read low 0.933 | locus YMR058W, strain fet3, active compounds read low 0.935 | locus YMR125W, strain sto1, active compounds read low 0.951 | locus YMR129W, active compounds read low 0.977 | locus YMR205C, strain PFK2, active compounds read low 0.923 | locus YMR231W, strain pep5, active compounds read low 0.993 | locus YNL183C, strain NPR1, active compounds read low 0.917 | locus YNL209W, strain ssb2, active compounds read low 0.974 | locus YNL248C, strain rpa49, active compounds read low 0.951 | locus YNL322C, strain KRE1 (second series), active compounds read low 0.964 | locus YNR049C, strain mso1, active compounds read low 0.983 | locus YOR001W, strain rrp6, active compounds read low 1 | locus YOR070C, strain gyp1, active compounds read low 0.951 | locus YOR080W, strain dia2, active compounds read low 0.999 | locus YOR083W, strain WHI5, active compounds read low 0.919 | locus YOR106W, strain vam3, active compounds read low 0.969 | locus YOR231W, strain MKK1, active compounds read low 0.958 | locus YOR265W, strain rbl2, active compounds read low 0.969 | locus YOR270C, strain vph1, active compounds read low 0.949 | locus YOR290C, strain snf2, active compounds read low 0.874 | locus YPL051W, strain arl3, active compounds read low 0.923 | locus YPL078C, strain atp4, active compounds read low 0.902 | locus YPL106C, strain sse1, active compounds read low 0.913 | locus YPL240C, strain hsp82, active compounds read low 0.985 | locus YPL256C, strain CLN2, active compounds read low 0.973

From PubChem BioAssay AID1159580 (chemical genetic matrix, 2015)
